This note sets out measurements from PubChem BioAssay AID485317 (Broad Institute, 2010).

SMILES strings stand for the structures. Screen size: about 290,000 compounds; about 11,000 (3.8%) were called active. This is one part of a sample in which actives are shown more often than they occur.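 How the source made its calls: active means mean replicate inhibition above about 79%, with every replicate also reaching it (limit read from the data); inconclusive means only one of the two criteria met; inactive means mean below limit and not every replicate reaching it.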

For orientation: inhibition means the relative decrease from the control value, in per cent.

FAD-linked sulfhydryl oxidase ALR (Homo sapiens), sequence (P55789 whole entry, looked up): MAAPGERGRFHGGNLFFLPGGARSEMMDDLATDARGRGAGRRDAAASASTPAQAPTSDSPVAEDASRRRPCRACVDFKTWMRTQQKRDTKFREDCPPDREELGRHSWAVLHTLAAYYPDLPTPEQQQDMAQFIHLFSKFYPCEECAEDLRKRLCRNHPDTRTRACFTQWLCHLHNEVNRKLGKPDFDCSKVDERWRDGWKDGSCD

This assay concerns the target FAD-linked sulfhydryl oxidase ALR (Homo sapiens) (UniProt P55789). Description: inhibitors of human ALR sulfhydryl oxidase, primary screen, biochemical, H2O2 detection, HRP-luminol luminescence, single point (AID 485317). The following applies: purified ALR, DTT oxidation, active compounds read high, concentration not given here.
In the case of `CCCCn1c(N)c(N(CCOC)C(=O)CSCC(=O)Nc2cccc(C)c2)c(=O)[nH]c1=O`, the inhibition is 6.91% (inactive). Then `CCNC(=O)CSc1nc(-c2ccccc2)cs1`, with -7.87% (inactive); and `O=C(C1=C(O)C(=O)N(c2ncccn2)C1c1cccs1)c1ccco1` (stereo not given), with 21.9% (inactive). With `COc1ccc(C(=O)NC(=S)NNC(=O)c2c(-c3ccccc3)noc2C)cc1` the figure was 99.2% (active); with `CC(=O)c1c(C)[nH]c(C(=O)CN2C(=O)NC(C)(C)C2=O)c1C`, 0.194% (inactive). Then `O=C(C1Cc2ccccc2CN1C(=O)c1ccco1)N1CCN(c2ccccc2)CC1` (stereo not given), with 50.3% (inactive); and `Cc1ccc(Nc2ccccc2N)cc1`, with 85.9% (active); and `CCc1ccc(-c2cc(C(=O)NCc3ccco3)c3ccccc3n2)s1`, with 52.8% (inactive). With `Cc1cc(C)cc(-c2nnc(SCC(=O)NC3CC3)o2)c1`, the inhibition was -0.0792% (inactive). With `CC(C)(C)C(=O)c1cnc(Nc2ccccc2)s1`, the inhibition is 19.3% (inactive). Then `COc1ccccc1OCCCCCCN1CCN(C)CC1`, with -12.6% (inactive); and `CCN(CC)c1ccc2oc(=O)c(C)nc2c1`, with 96.5% (active); and `COc1cccc(CNC(C)C(=O)Nc2ccc(S(=O)(=O)N3CCCC3)cc2)c1` (stereo not given), with -0.631% (inactive). With `COc1ccc(C)cc1NC(=O)Nc1ccccc1SC` the figure was -2.74% (inactive); with `CN(C)C(=O)CSc1n[nH]c(-c2ccco2)n1`, -5.75% (inactive).

In the case of `COCCN(C(=O)CC1CCCCC1)c1c(N)n(CC(C)C)c(=O)[nH]c1=O`, the inhibition is -3.39% (inactive).

As for `Cc1csc2nc(O)c(C(=O)NCCN3CCOCC3)c(=O)n12`, the inhibition was 7.69% (inactive). With `O=C(Nc1cc(S(=O)(=O)Nc2ccc(Cl)cc2)ccc1O)c1ccc(F)cc1F` the figure was -4.12% (inactive). With `CCN(CCNC(=O)C1=C(C)C(=O)OC12CCC(C)CC2)c1ccccc1` (stereo not given) the figure was 98.4% (active); with `S=C(NCc1ccco1)NCc1ccccc1Cl`, -9.19% (inactive); with `Cc1ccc(NC(=O)CSc2nnc(COc3ccccc3C)o2)cc1`, -0.274% (inactive). Then `COc1ccc2sc(-c3ccc(S(C)(=O)=O)cc3)c(C#Cc3cncn3C)c2c1`, with 1.35% (inactive); and `O=C(CN1CCN(c2cccc(Cl)c2)CC1)Nc1ccc(S(=O)(=O)N2CCOCC2)cc1`, with -14.5% (inactive); and `Cc1ccc(S(=O)(=O)c2ccc(Oc3ccccc3)cc2)cc1`, with -8.5% (inactive). On to `O=C(CCCCCNC(=O)c1ccccc1)N/N=C/c1ccccc1`, for which the inhibition is 35.5% (inactive).

With `O=[N+]([O-])c1ccccc1/C=C/CN1CCC(O)CC1`, the inhibition is -20.9% (inactive). Then `COc1c(F)c(F)c(C(=O)O)c(Nc2ccccc2C)c1F`, with 18.5% (inactive); and `COc1ccc(/C(C)=N/NC(=O)c2ccc3nc[nH]c3c2)cc1`, with -6.54% (inactive); and `Cc1cc(C(=O)CC#N)c(C)n1-c1c(C)n(C)n(-c2ccccc2)c1=O`, with 14.7% (inactive). With `COc1ccc(NC(=O)CNc2cc(S(=O)(=O)N3CCOCC3)ccc2N2CCOCC2)c(OC)c1` the figure was 1.23% (inactive); with `COc1ccc(C(=O)Oc2cc(/C=N/NS(=O)(=O)c3ccc(C)cc3)ccc2OC)cc1`, -2.65% (inactive); with `C=CCOc1ccc(/C=N/NC(=O)C(C)Sc2ccccn2)cc1OCC` (stereo not given), -4.04% (inactive).

In the case of `O=C(OCC(=O)N1CCCCCC1)c1ccc(Cl)nc1`, the inhibition is 8.08% (inactive). Then `O=C1Nc2ccccc2C12Nc1ccccc1S2` (stereo not given), with 98.7% (active); and `C=CCn1c(SCC(=O)Nc2ccc(NC(C)=O)cc2)nc2sc(C)c(C)c2c1=O`, with -2.72% (inactive); and `Cc1noc(C)c1S(=O)(=O)N(C)C[C@H]1Oc2ccc(NC(=O)C3CC3)cc2C(=O)N([C@H](C)CO)C[C@@H]1C`, with 2.82% (inactive). Then `COc1cccc(NC(=O)COc2cccnc2[N+](=O)[O-])c1`, with -5.23% (inactive); and `COc1ccc(Br)cc1/C=N/n1c(C)nnc1C`, with -4.68% (inactive); and `c1ccc(-c2cnc(CN3CCN(c4ccccc4)CC3)o2)cc1`, with 88.2% (active). With `Cc1ccc(OCc2nc3ccccc3n2C)cc1` the figure was -6.95% (inactive).

Turning to `COc1ccc(NC(=O)C(=O)NCC(c2ccco2)N2CCc3ccccc3C2)cc1` (stereo not given), the inhibition was -1.35% (inactive).

With `Cc1nc2ccc(C(=O)N/N=C/c3ccc(O)cc3)cc2[nH]1`, the inhibition was 99% (active). With `COc1ccc(NC(=O)CN(C)C(=O)Cc2coc3cc(C)c(C)cc23)cc1` the figure was 0.212% (inactive); with `CCOC(=O)Cc1csc(NC(=O)COc2ccc3c(C)cc(=O)oc3c2)n1`, -3.23% (inactive).

Regarding `COc1cccc(NC(=O)CN(C)C(=O)CSC(=S)N2CCCC2)c1`, the inhibition was -14.6% (inactive). Regarding `O=C(CN1C(=O)c2ccc([N+](=O)[O-])cc2C1=O)Nc1nnc(C2CC2)s1`, the inhibition is -1.72% (inactive). On to `COC1=C/C(=C/c2c(N)n3nc(CC(=O)N4CCOCC4)sc3nc2=O)C=CC1=O`, for which the inhibition was 99.1% (active). Then `CCOC(=O)c1cc(NC(=O)c2cccnc2)ccn1`, with -12.6% (inactive); and `Cc1nc(-c2ccc(Cl)cc2)sc1C1(C)CC(c2ccc(Br)cc2)=NO1` (stereo not given), with -3.38% (inactive).

Take `CCn1c(-c2ccoc2C)n[nH]c1=S`: the inhibition is 6.36% (inactive).

As for `CN(C)/C=C1/C(=O)Nc2ccccc21`, the inhibition was 98.8% (active). Then `C[C@H]1CCC(=O)N([C@H](CSc2ccccc2)Cc2ccccc2)CC1`, with -5.54% (inactive); and `COc1cc(-c2nn3c(-c4cccc(C)c4)nnc3s2)cc(OC)c1OC`, with 1.6% (inactive); and `CN(C)/C=C1/Nc2ccccc2C1=O`, with 31.9% (inactive). Then `COc1ccc(C)cc1NC(=O)CSc1nc(SC)ns1`, with -1.75% (inactive). With `O=C(CSc1nc2ccc(Nc3nc(N4CCOCC4)nc(N4CCOCC4)n3)cc2s1)NCc1ccco1` the figure was 98.7% (active); with `CCC(=O)c1ccc(OCC(=O)Nc2ccc(N3CCCCC3)cc2)cc1`, -9.1% (inactive); with `C=CCn1c(SCC(=O)NC(=O)Cc2ccccc2)nc2ccccc2c1=O`, -2.51% (inactive).

Regarding `COc1ccc2oc(C(=O)OCC(=O)N(CC(C)C)c3c(N)n(Cc4ccccc4)c(=O)[nH]c3=O)c(C)c2c1`, the inhibition was 7.4% (inactive).

With `Cc1csc(=Nc2ccccc2)n1CCO`, the inhibition was 98.7% (active).
